# Data taken from the supplement of paper PMC10849652.
# The full data set covers some 7,900 targets. This sample favours those with a hit. About 0.6% of all pairs of compound and target were hits. A number with no mark means an inactive call.
# Assays:
# Assay in all cases: log2 fold change, soluble protein after heating vs DMSO (PISA); higher = thermal stabilisation; K562 cells, 10 uM, 30 min; active = over 0.2 and 3.5 SD of the protein, either way, in both replicates (recomputed)
# YAE1 = YAE1 (UniProt Q9NRH1)
# How it was run: (§1)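 Thermal stability values are relative to control samples and come from duplicates. They are expressed as log2 fold changes. For measurement, K562 cells (2×10^6 cells/mL) received 10 μM compound for 30 min, and aliquots were heated for 3 min over 48°C-58°C, pooled, and extracted at 4°C in PBS with 0.5% NP-40. Soluble protein, the supernatant after 21,000xg for 90 min, was quantified by TMTpro 16plex LC-MS/MS with equalised channel sums.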
# YBX1 [1] = molecular target: YBX1 (UniProt P67809)
# How it was run: as §1
# YES1 = YES1 (UniProt P07947)
# How it was run: as §1
# YIPF4 = YIPF4 (UniProt Q9BSR8)
# How it was run: as §1
# YIPF5 isoform 3 = YIPF5 isoform 3 (UniProt Q969M3)
# How it was run: as §1
# YIPF6 = YIPF6 (UniProt Q96EC8)
# How it was run: as §1
# YLPM1 = YLPM1 (UniProt P49750)
# How it was run: as §1
# YOD1 = YOD1 (UniProt Q5VVQ6)
# How it was run: as §1
# YPEL5 = YPEL5 (UniProt P62699)
# How it was run: as §1
# YBX1 [2] = molecular target: YBX1 (UniProt C9J5V9)
# How it was run: as §1
# Sequence of YOD1 (Q5VVQ6 whole entry, looked up): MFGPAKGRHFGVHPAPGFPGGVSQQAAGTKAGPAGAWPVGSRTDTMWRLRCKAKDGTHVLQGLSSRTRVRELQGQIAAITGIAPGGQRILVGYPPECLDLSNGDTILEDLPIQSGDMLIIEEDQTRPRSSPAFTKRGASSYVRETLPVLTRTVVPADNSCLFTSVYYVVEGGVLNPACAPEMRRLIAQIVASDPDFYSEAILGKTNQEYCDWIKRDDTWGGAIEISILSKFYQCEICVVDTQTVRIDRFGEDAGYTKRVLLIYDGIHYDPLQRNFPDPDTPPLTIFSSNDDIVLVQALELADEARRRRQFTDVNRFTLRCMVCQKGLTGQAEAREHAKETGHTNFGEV
# Sequence of YAE1 (Q9NRH1 whole entry, looked up): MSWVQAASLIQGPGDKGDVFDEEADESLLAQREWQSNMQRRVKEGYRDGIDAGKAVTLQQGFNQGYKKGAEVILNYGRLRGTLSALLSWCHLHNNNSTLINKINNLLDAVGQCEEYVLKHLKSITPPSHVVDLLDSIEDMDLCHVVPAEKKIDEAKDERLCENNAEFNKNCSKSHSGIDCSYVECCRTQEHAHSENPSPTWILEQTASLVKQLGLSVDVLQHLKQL
# Sequence of YBX1 (UniProt P67809) (P67809 whole entry, looked up): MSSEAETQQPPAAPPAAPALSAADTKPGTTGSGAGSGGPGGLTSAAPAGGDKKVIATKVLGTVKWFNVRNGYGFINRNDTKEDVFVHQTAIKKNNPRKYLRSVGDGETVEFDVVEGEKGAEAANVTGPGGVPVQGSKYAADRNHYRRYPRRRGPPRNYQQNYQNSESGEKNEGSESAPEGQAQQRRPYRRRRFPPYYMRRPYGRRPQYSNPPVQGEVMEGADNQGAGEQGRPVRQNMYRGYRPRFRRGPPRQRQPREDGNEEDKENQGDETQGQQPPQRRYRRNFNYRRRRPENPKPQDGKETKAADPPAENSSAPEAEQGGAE
# Sequence of YIPF6 (Q96EC8 whole entry, looked up): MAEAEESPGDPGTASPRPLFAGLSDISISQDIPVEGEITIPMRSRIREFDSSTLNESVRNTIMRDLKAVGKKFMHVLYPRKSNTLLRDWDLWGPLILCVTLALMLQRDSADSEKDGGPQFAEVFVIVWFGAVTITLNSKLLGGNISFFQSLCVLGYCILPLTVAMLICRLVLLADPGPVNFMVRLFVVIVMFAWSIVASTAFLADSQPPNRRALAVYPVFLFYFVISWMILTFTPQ
# Sequence of YIPF4 (Q9BSR8 whole entry, looked up): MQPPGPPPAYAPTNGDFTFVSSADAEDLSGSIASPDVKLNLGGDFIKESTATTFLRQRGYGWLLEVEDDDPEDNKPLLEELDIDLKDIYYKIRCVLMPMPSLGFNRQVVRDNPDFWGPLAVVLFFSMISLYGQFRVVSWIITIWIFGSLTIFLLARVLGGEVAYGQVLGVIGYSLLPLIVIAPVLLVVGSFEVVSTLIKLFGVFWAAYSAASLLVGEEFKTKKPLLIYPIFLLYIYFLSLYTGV
# Sequence of YLPM1 (P49750 whole entry, looked up): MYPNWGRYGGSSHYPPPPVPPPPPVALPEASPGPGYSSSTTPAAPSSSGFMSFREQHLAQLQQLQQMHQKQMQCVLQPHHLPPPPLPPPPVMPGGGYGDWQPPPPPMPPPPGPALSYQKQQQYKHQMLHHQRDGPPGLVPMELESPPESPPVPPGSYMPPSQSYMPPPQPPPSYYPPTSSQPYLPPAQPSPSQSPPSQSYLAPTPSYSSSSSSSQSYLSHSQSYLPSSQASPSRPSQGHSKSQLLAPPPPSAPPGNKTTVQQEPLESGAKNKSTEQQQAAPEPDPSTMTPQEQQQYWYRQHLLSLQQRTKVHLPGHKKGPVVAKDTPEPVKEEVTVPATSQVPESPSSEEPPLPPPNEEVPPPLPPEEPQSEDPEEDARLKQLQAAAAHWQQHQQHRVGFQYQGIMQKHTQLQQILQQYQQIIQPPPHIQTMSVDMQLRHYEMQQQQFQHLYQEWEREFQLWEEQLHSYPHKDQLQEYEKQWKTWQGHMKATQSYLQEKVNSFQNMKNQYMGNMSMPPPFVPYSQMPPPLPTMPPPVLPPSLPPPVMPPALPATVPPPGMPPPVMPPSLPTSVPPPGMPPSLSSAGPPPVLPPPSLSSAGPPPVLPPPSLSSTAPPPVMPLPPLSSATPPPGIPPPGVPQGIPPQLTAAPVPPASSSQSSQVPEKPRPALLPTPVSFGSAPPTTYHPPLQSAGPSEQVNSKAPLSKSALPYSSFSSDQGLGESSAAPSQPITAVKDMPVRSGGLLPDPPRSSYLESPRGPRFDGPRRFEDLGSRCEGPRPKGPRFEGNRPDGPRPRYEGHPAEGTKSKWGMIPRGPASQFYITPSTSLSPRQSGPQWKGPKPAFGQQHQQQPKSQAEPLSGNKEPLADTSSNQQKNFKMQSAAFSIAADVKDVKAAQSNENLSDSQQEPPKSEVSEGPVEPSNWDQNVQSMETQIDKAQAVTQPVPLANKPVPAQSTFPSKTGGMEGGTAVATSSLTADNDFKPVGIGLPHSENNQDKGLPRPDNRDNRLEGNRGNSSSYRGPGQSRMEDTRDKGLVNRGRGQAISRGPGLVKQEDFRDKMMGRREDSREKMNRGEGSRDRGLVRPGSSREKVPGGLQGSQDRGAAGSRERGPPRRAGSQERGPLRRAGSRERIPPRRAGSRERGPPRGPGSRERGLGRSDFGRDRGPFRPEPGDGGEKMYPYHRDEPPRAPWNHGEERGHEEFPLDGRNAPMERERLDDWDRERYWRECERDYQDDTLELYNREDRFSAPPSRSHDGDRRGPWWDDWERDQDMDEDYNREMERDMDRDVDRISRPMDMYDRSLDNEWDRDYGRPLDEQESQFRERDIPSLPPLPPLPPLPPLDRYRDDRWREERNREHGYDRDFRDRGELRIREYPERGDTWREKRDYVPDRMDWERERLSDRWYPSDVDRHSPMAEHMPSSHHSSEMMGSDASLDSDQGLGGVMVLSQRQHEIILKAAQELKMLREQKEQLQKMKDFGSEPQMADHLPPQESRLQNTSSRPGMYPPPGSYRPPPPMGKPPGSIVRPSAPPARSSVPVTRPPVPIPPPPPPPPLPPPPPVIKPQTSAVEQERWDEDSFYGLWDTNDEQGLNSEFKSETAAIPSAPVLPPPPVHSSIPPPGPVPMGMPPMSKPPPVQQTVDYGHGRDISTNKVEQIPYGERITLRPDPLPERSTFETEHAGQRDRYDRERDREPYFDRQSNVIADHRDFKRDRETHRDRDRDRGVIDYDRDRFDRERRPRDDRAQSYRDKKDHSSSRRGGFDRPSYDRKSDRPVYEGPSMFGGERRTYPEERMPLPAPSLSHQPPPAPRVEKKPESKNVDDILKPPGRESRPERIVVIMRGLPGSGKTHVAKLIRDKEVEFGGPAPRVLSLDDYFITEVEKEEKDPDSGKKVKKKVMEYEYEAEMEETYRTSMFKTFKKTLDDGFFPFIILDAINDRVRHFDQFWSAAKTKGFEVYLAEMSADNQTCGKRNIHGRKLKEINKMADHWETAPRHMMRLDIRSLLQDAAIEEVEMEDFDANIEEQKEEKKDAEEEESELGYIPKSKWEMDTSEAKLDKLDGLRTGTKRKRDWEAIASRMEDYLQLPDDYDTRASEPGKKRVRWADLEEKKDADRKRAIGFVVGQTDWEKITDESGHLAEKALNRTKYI
# Sequence of YPEL5 (P62699 whole entry, looked up): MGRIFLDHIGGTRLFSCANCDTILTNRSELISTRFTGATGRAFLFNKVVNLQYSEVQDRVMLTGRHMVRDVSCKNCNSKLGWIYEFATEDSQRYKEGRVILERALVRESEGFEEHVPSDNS
# Sequence of YIPF5 isoform 3 (Q969M3 whole entry, looked up, canonical isoform): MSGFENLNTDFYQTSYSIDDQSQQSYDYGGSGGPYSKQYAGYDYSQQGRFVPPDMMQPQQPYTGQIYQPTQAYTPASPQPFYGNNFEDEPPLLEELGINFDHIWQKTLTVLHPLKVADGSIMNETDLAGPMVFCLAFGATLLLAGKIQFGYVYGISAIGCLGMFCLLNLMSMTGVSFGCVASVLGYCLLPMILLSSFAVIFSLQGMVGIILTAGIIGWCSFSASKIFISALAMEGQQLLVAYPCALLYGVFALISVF
# Sequence of YES1 (P07947 whole entry, looked up): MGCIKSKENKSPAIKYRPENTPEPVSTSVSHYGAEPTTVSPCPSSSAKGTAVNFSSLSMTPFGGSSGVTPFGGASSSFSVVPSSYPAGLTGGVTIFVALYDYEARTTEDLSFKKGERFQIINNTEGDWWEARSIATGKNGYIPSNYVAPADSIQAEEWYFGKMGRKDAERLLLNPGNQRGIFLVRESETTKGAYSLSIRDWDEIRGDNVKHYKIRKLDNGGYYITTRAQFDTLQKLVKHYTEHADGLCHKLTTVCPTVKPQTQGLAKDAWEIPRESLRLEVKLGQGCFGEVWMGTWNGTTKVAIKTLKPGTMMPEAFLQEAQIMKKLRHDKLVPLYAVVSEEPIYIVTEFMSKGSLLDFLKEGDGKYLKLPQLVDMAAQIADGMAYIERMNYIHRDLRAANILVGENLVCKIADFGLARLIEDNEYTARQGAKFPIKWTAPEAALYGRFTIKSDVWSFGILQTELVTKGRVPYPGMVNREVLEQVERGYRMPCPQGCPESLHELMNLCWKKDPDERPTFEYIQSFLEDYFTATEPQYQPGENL
SMILES,log2 fold change (YAE1),log2 fold change (YBX1 [1]),log2 fold change (YES1),log2 fold change (YIPF4),log2 fold change (YIPF5 isoform 3),log2 fold change (YIPF6),log2 fold change (YLPM1),log2 fold change (YOD1),log2 fold change (YPEL5),log2 fold change (YBX1 [2])
CC(C)(O)CC(=O)NCCn1ccc2ncnc(Nc3ccc(Oc4cccc(C(F)(F)F)c4)c(Cl)c3)c21,0.072,0.162,-0.054,-0.012,-0.094,0.019,-0.002,-0.113,0.041,
C[C@@H](Oc1cc(-c2cnn(C3CCNCC3)c2)cnc1N)c1c(Cl)ccc(F)c1Cl [crizotinib],-0.018,0,-0.576 (active),0.054,0.081,-0.081,-0.08,-0.052,0.019,0.028
COc1cc(C(=O)O)ccc1NC(=O)[C@@H]1N[C@@H](CC(C)(C)C)[C@](C#N)(c2ccc(Cl)cc2F)[C@H]1c1cccc(Cl)c1F [idasanutlin],0.124,0.159,0.041,-0.049,-0.051,-0.008,-0.026,-0.038,0.491 (active),0.131
Cc1nc(Nc2n[nH]c3c2CN(C(=O)N[C@H](CN(C)C)c2ccccc2)C3(C)C)c2sccc2n1,0.104,0.149,-0.746 (active),0.004,0.016,-0.042,-0.075,-0.089,-0.118,
Cc1ccc2c(=O)c3ccccc3n(CCCN)c2c1C,0.022,-0.637 (active),0.043,0.215,-0.006,0.145,0.023,0.063,,
O=C1c2ccccc2-c2n[nH]c3cccc1c23,-0.048,-0.051,-0.153,0.033,-0.153,-0.018,0.02,0.012,-0.158,-0.143
CNc1nc(-c2ccc3c(N)n[nH]c3c2)cc(N2C[C@@H](C(=O)NC3CCCCC3)CC[C@H]2C)n1,-0.092,0.044,-0.037,-0.082,-0.115,-0.039,0.006,0.011,-0.06,
C/C(=N\NC(=O)c1cccc(S(=O)(=O)N2CCOCC2)c1)c1cc(Cl)ccc1O,-0.051,-0.242,0.072,-0.06,0.016,-0.067,0.03,0.053,0.032,0.233
COc1ccc(Cn2ccc3ccc(C(=O)NO)cc32)cc1,0.013,-0.019,0.072,-0.098,-0.065,-0.019,0.018,0.037,-0.269,-0.033
NC(=O)c1cnc(N[C@@H]2CCCC[C@@H]2N)nc1Nc1cccc(-n2nccn2)c1,-0.038,0.048,-0.114,0.091,-0.016,-0.088,-0.034,-0.061,-0.019,-0.031
CCN(CC)Cc1ccc2cc(COC(=O)Nc3ccc(C(=O)NO)cc3)ccc2c1 [givinostat],-0.017,-0.056,0.016,-0.048,-0.053,-0.028,0.061,0.024,-0.009,
CN1CCN(CCOc2cc(OC3CCOCC3)c3c(Nc4c(Cl)ccc5c4OCO5)ncnc3c2)CC1 [saracatinib],0.025,-0.027,-0.551 (active),0.072,0.007,-0.023,0,-0.034,0.069,
CN(C)CC(=O)Nc1ccc2[nH]c(=O)c3ccccc3c2c1,-0.108,-0.134,-0.075,0.09,0.014,-0.012,-0.037,0.043,0.008,
Cc1cc(Nc2cc(N3CCN(C)CC3)nc(Sc3ccc(NC(=O)C4CC4)cc3)n2)n[nH]1 [tozasertib],0.033,-0.041,-0.45,0.079,-0.089,-0.066,-0.051,0.043,,
O=C(Nc1cccc(Nc2ncc(Br)c(NCCc3cnc[nH]3)n2)c1)N1CCCC1,-0.084,0.103,-0.139,-0.033,0.033,-0.013,-0.083,-0.012,,
NC1(c2ccc(-c3nc4ccn5c(=O)[nH]nc5c4cc3-c3ccccc3)cc2)CCC1,0.086,0.306,-0.012,-0.01,0.017,-0.024,-0.046,-0.138,-0.026,
O=C(Nc1nc2ccccc2n1CCN1CCOCC1)c1cccc([N+](=O)[O-])c1 [IRAK-1-4 Inhibitor I],0.103,-0.117,-0.152,0.093,-0.035,0.029,-0.06,0.019,-0.093,0.049
CC(C)N(C[C@H]1O[C@@H](n2cnc3c(N)ncnc32)[C@H](O)[C@@H]1O)[C@H]1C[C@@H](CCc2nc3cc(C(C)(C)C)ccc3[nH]2)C1 [pinometostat],0.011,0.053,0.035,-0.031,0.016,0.023,0.003,-0.021,0.068,-0.093
O=C1NC(=NCc2cccs2)S/C1=C\c1ccc2ncccc2c1,-0.018,-0.115,0.094,-0.006,-0.008,0.042,0.057,0.066,-0.021,-0.002
CN1CCc2c(c3ccccc3n2Cc2ccc(C(=O)NO)cc2)C1 [Tubastatin A],-0.018,0.022,0.094,-0.028,-0.103,-0.01,0.039,0.072,,
NC1(Cc2ccc(Cl)cc2)CCN(c2ncnc3[nH]ccc23)CC1,-0.022,-0.159,-0.059,-0.016,0.126,-0.015,0.102,-0.037,,
CC(=O)c1cnc2ccc(-c3cc(Cl)c(O)c(Cl)c3)nc2c1N[C@H]1CC[C@H](CN(C)C)CC1,0.078,0.155,-0.819 (active),-0.197,0.023,0.008,-0.093,-0.04,-0.173,-0.085
Cc1ccc(-n2nc(C(C)(C)C)cc2NC(=O)Nc2ccc(OCCN3CCOCC3)c3ccccc23)cc1 [doramapimod],-0.033,0.047,0.006,0.005,0.041,-0.036,0,0,0.039,0.082
Cn1cncc1[C@@](N)(c1ccc(Cl)cc1)c1ccc2c(c1)c(-c1cccc(Cl)c1)cc(=O)n2C [tipifarnib],-0.008,0.242,-0.001,0.31 (active),-0.059,-0.035,-0.048,-0.048,0.125,
Cc1cn(-c2cc(NC(=O)c3ccc(C)c(Nc4nccc(-c5cccnc5)n4)c3)cc(C(F)(F)F)c2)cn1 [nilotinib],-0.023,0.033,-0.033,0.046,0.021,0.063,-0.044,-0.061,-0.237,
Cn1c2cc(S(C)=O)sc2c2cnn(Cc3cccc(N)c3)c(=O)c21 (stereo not given),0.046,0.183,0.053,-0.06,0.043,-0.097,-0.057,-0.04,0.132,
